Experimental data published in PubChem BioAssay (EPA / NIEHS).
Where “and” joins values, the source holds several entries; their conditions need not be identical. Equal values may be shown once. Calls of active or inactive are those of the source. The calls were made as follows: active = hit-call score of the fitted dose curve at least 0.9, where 1 is the maximum; inactive = score below 0.9.

test: BSK_LPS_PGE2: BioMAP Diversity Plus: LPS Assay for Prostaglandin E2 (PGE2) Biomarker Activity (AID 2283082); conditions: primary human HUVEC with PBMC; actives raise or lower the signal
Procedure: BSK_LPS is a cell-based, multiplexed-readout assay that uses umbilical vein endothelium and peripheral blood mononuclear cells, a human vascular primary cell co-culture, with measurements taken at 24 hours after chemical dosing in a 96-well plate.BSK_LPS_PGE2 is an assay component measured in the BSK_LPS assay. It measures PGE2 antibody related to regulation of gene expression using ELISA technology.Data from the assay component BSK_LPS_PGE2 was analyzed into 1 assay endpoint. This assay endpoint, BSK_LPS_PGE2, was analyzed with bidirectional fitting relative to DMSO as the negative control and baseline of activity. Using a type of binding reporter, gain or loss-of-signal activity can be used to understand changes in the signaling as they relate to the gene PTGER2. Furthermore, this assay endpoint can be referred to as a primary readout, because this assay has produced multiple assay endpoints where this one serves a signaling function. To generalize the intended target to other relatable targets, this assay endpoint is annotated to the gpcr intended target family, where the subfamily is rhodopsin-like receptor.
The levels of cell surface (or secreted, indicated by the prefix "s") biomarker endpoints were measured by ELISA. Overt cytotoxicity to cells in confluent adherent cultures (all systems other than the BT system) was assessed by measuring total protein levels using sulforhodamine B (SRB) staining in parallel cultures at the time of biomarker measurements, indicated as SRB endpoints. For proliferation assays for adherent cell types, individual cell types are cultured at sub-confluence and relative cell numbers quantified by SRB staining at time points optimized for each system (48 h: 3C and CASM3C systems; 72 h: BT and HDF3CGF systems; 96 h: SAg system). SRB was performed by staining cells with 0.1% SRB after fixation with 10% TCA and reading wells at 560 nm.Viability and proliferation of PBMC (T cells) was quantified by Alamar Blue reduction for the SAg and BT systems. For PBMC viability (referred to as PBMC Cytotoxicity within the assay endpoint names), cells were plated (75,000/well in a 96-well plate) and then chemical samples added for 1 h before addition of activators, SEB and TSST-1 (20 ng/mL final concentration each). Cells were incubated for 90 h. Then, Alamar Blue (20 uL/well) (Invitrogen, Cat DAL1100) was added for 6 h, and the plates were read with a fluorescence microplate reader at 546/580 nm (excitation/emission). For PBMC proliferation, cells were plated and activated as above but incubated for only 16 h prior to addition of Alamar Blue. Plates were read after 6 h.

| SMILES | outcome | AC50 |
| --- | --- | --- |
| Cc1cc(CCC(=O)OCCOCCOCCOC(=O)CCc2cc(C)c(O)c(C(C)(C)C)c2)cc(C(C)(C)C)c1O | inactive | – |
| CSCCC=O | inactive | – |
| CC=Cc1ccc(OCC)c(O)c1 | – | 0.44 µM (active) |
| CC(C)(N=C=O)c1cccc(C(C)(C)N=C=O)c1 | inactive | – |
| CC1(C)CCC[C@]2(C)[C@H]3CCO[C@]3(C)CC[C@@H]12 | inactive | – |
| O=C1OC2(c3ccccc31)c1ccc(O)c(Br)c1Oc1c2ccc(O)c1Br | – | 11.1 µM (active) |
| CC(=O)c1c(C)c([N+](=O)[O-])c(C(C)(C)C)c([N+](=O)[O-])c1C | inactive | – |
| C=C(C)[C@H]1CC=C(C)C(=O)C1 | inactive | – |
| CCN(CC)C(=O)N(CC)CC | inactive | – |
| Clc1cc(Cl)c(-c2c(Cl)c(Cl)cc(Cl)c2Cl)cc1Cl | inactive | – |
| COc1cc(Cl)c(OC)cc1N | inactive | – |
| c1ccc2cc(Nc3ccc(Nc4ccc5ccccc5c4)cc3)ccc2c1 | inactive | – |
| O=CN1CCOCC1 | inactive | – |
| CN(c1nccc(=O)[nH]1)C1CCN(c2nc3ccccc3n2Cc2ccc(F)cc2)CC1 | inactive | – |
| O=C1c2ccccc2C(=O)c2c(O)ccc(O)c21 | – | 0.233 µM (active) |
| CCCCCCC(CO)CCCC (stereo not given) | inactive | – |
| CC(=O)Nc1ccc(C(=O)CCl)cc1 | – | 1.17 µM (active) |
| c1ccc(CCc2ccccc2)cc1 | inactive | – |
| CCCCCCCCCCCCCCCC(=O)OC/C=C(C)/C=C/C=C(C)/C=C/C1=C(C)CCCC1(C)C | inactive | – |
| C1=CC2C3C=CC(C3)C2C1 (stereo not given) | inactive | – |

| SMILES | outcome | AC50 |
| --- | --- | --- |
| CCCCCC(C=O)=Cc1ccccc1 | – | 34 µM (active) |
| COc1ccc(OC)c(N=Nc2c(O)ccc3ccccc23)c1 | inactive | – |
| c1ccc(Oc2ccccc2)cc1 | inactive | – |
| CCCCOC(=O)CCCCCCCC(=O)OCCCC | inactive | – |
| C=CC(C)(O)CCC=C(C)C (stereo not given) | inactive | – |
| CN(C)C(=O)Nc1ccc(Oc2ccc(Cl)cc2)cc1 | – | 5.86 µM (active) |
| COc1ccc(CCN2CCC(Nc3nc4ccccc4n3Cc3ccc(F)cc3)CC2)cc1 | inactive | – |
| O=C1OC[C@H](Cc2cccc(O)c2)[C@H]1Cc1cccc(O)c1 | inactive | – |
| CCOC(=O)C(C#N)=C(c1ccccc1)c1ccccc1 | – | 6.95 µM (active) and 2.79 µM (active) |
| CC1(C)C2=CCCC(C)(C)[C@]23CC[C@H]1C3 | inactive | – |
| CS(=O)(=O)OCCCCOS(C)(=O)=O | inactive | – |
| IC(I)I | inactive | – |
| C[C@@H]1CCN(C(=O)[C@H](CCCN=C(N)N)NS(=O)(=O)c2cccc3c2NC[C@H](C)C3)[C@@H](C(=O)O)C1 | inactive | – |
| C=C(C)C(=O)OCC(CC)(COC(=O)C(=C)C)COC(=O)C(=C)C | inactive | – |
| CC(C)(C)CC(C)(C)c1ccc(OCCOCC[N+](C)(C)Cc2ccccc2)cc1 | inactive | – |
| CCCCN(CCCC)C(=O)N(CCCC)CCCC | inactive | – |
| CCC(C)c1cc([N+](=O)[O-])cc([N+](=O)[O-])c1OC(=O)OC(C)C (stereo not given) | – | 5.42 µM (active) |
| C=C(C)C(=O)OCCOCCOCCOC(=O)C(=C)C | inactive | – |
| CC(CN=Cc1ccccc1O)N=Cc1ccccc1O (stereo not given) | inactive | – |
| CC(C=O)Cc1ccc(C(C)(C)C)cc1 (stereo not given) | inactive | – |
